Data reported in PubChem BioAssay (NCATS).
“And” between values parts separate entries of the source, which are not always exact repeats. Identical values can stand only once. Records with an inconclusive call do not appear. The source made the active and inactive calls. The call rests on the fitted dose curve; in most records, active means well fitted inhibition curve with a large enough effect; inconclusive means small, poorly fitted or top-dose-only effect; inactive means flat fitted curve, though single readings scatter.

Columns and labels:
[1] = tested on: HACAT; experiment: qHTS assay to identify novel small-molecules to repurpose for Merkel cell carcinoma treatment (AID 1296009); settings: MCC and control cell lines, CellTiter-Glo viability, 72 h; at 44.8 µM (top of the series) unless noted
Procedure, shortened: (§1)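 After compound transfer in DMSO, plates were kept 72 hr at 37 degree celsius. Luminescent ATP signal from CellTiter-Glo served as viability measure, normalized against DMSO and no-cell controls.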

[2] = tested on: MCC-13; experiment: as above; settings: MCC and control cell lines, CellTiter-Glo viability, 72 h; series mostly up to 46 µM
Procedure, shortened: as §1

[3] = tested on: MCC-26; experiment: as above; settings: MCC and control cell lines, CellTiter-Glo viability, 72 h; series mostly up to 46 µM
Procedure, shortened: as §1

[4] = tested on: MKL-1; experiment: as above; settings: MCC and control cell lines, CellTiter-Glo viability, 72 h; series mostly up to 46 µM
Procedure, shortened: as §1

[5] = tested on: MKL-2; experiment: as above; settings: MCC and control cell lines, CellTiter-Glo viability, 72 h; series mostly up to 46 µM
Procedure, shortened: as §1

[6] = tested on: NIH3T3; experiment: as above; settings: MCC and control cell lines, CellTiter-Glo viability, 72 h; at 44.8 µM (top of the series) unless noted
Procedure, shortened: as §1

[7] = tested on: UISO; experiment: as above; settings: MCC and control cell lines, CellTiter-Glo viability, 72 h; series mostly up to 46 µM
Procedure, shortened: as §1

[8] = tested on: HaCat; experiment: Cytotoxic Profiling of Annotated Libraries Using Quantitative High-Throughput Screening (AID 1296008); settings: Five cell lines viability, CellTiter-Glo ATP luminescence, 48-72 h; max response: hits give low values; on max response: on the % scale 0 is the no-effect control and ±100 the full control effect
Procedure, shortened: (§2)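 Cytotoxicity was measured as CellTiter-Glo ATP luminescence, read after 10 min at room temperature. Compound treatment of the cells lasted 48 or 72 hr at 37 degrees Celsius in a qHTS format.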

[9] = tested on: KB-3-1; experiment: as above; settings: Five cell lines viability, CellTiter-Glo ATP luminescence, 48-72 h; max response: hits give low values
Procedure, shortened: as §2

[10] = tested on: NIH3T3; experiment: as above; settings: Five cell lines viability, CellTiter-Glo ATP luminescence, 48-72 h; max response: hits give low values
Procedure, shortened: as §2

[11] = tested on: HEK293; experiment: as above; settings: Five cell lines viability, CellTiter-Glo ATP luminescence, 48-72 h; max response: hits give low values
Procedure, shortened: as §2

[12] = tested on: PC26; experiment: qHTS profiling for inhibitors of Plasmodium falciparum proliferation (AID 504749); settings: P. falciparum in erythrocytes, SYBR Green DNA, 72 h; series mostly up to 28.7 µM
Procedure, shortened: (§3)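 Three-day growth assay of blood-stage parasites in erythrocytes (0.3% parasitemia, 2.5% hematocrit) at 37 C, 5% CO2, quantified by SYBR Green DNA staining after overnight detergent lysis.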

[13] = tested on: W2; experiment: as above; settings: P. falciparum in erythrocytes, SYBR Green DNA, 72 h; series mostly up to 28.7 µM
Procedure, shortened: as §3

[14] = tested on: SC27B; experiment: as above; settings: P. falciparum in erythrocytes, SYBR Green DNA, 72 h; series mostly up to 28.7 µM
Procedure, shortened: as §3

[15] = tested on: TAB109; experiment: as above; settings: P. falciparum in erythrocytes, SYBR Green DNA, 72 h; series mostly up to 28.7 µM
Procedure, shortened: as §3

[16] = tested on: TAB113; experiment: as above; settings: P. falciparum in erythrocytes, SYBR Green DNA, 72 h; series mostly up to 28.7 µM
Procedure, shortened: as §3

[17] = tested on: TAB165; experiment: as above; settings: P. falciparum in erythrocytes, SYBR Green DNA, 72 h; series mostly up to 28.7 µM
Procedure, shortened: as §3

[18] = tested on: PC49; experiment: as above; settings: P. falciparum in erythrocytes, SYBR Green DNA, 72 h; series mostly up to 28.7 µM
Procedure, shortened: as §3
Further: nearly all actives have a fitted effect of over 60% in size.
Potency means the concentration at half of the fitted maximal effect.

CCn1cc(C(=O)O)c(=O)c2cc(F)c(N3CCNC(C)C3)c(F)c21 (configuration not stated)
inactive: outcome [1] | Potency [2] | Potency [3] | Potency [4] | Potency [5] | outcome [6] | Potency [7]

Fc1ccc(Cl)cc1-c1nc(Nc2ccncc2)c2nccnc2n1
inactive: outcome [8] | max response [9] 2.67% | max response [10] -15.4% | outcome [1] | Potency [2] | Potency [3] | Potency [4] | Potency [5] | Potency [7]

O=c1ncn2nc(Sc3ccc(F)cc3F)ccc2c1-c1c(Cl)cccc1Cl
inactive: max response [8] -4.37% | max response [9] -0.339% | Potency [2] | Potency [3] | Potency [4] | Potency [5]
active: Potency [11] 13.2 µM

CNC(=O)c1ccc(N2C(=S)N(c3ccc(C#N)c(C(F)(F)F)c3)C(=O)C2(C)C)cc1F
inactive: max response [11] -4.81% | outcome [8] | max response [9] 8.38% | max response [10] -6.26% | outcome [1] | Potency [2] | Potency [3] | Potency [4] | Potency [5] | Potency [7]

O=C(Nc1cccnc1)N1CCC(Cc2cccc(Oc3ccc(C(F)(F)F)cn3)c2)CC1
inactive: max response [8] -12.8% | Potency [3]
active: Potency [11] 10.5 µM and 8.2 µM | Potency [5] 16.6 µM | Potency [7] 16.6 µM

CC(=O)NC(C)c1ccc(Oc2ccc(OC(C)C)cc2)cc1 (configuration not stated)
active: Potency [11] 14.8 µM
inactive: max response [8] -3.76% | max response [9] 7.61% | Potency [2] | Potency [3] | Potency [4]

NC(=O)c1ccc(-c2nc(-c3ccc4c(c3)OCCO4)c(-c3ccccn3)[nH]2)cc1
inactive: max response [8] -0.259% | max response [10] -6.71% | Potency [2] | Potency [3] | Potency [4] | Potency [7]

Cc1cc2c(C(C)C)c(O)c(O)c(C=O)c2c(O)c1-c1c(C)cc2c(C(C)C)c(O)c(O)c(C=O)c2c1O
inactive: Potency [2] | Potency [3]
active: Potency [11] 23.5 µM | Potency [9] 9.35 µM | Potency [4] 13.3 µM | Potency [7] 21.1 µM

CCOC(=O)C1=C[C@@]2(CC)CCCN3CCc4c(n1c1ccccc41)[C@H]32
active: Potency [12] 15.1 µM | Potency [13] 4.78 µM

CCOc1cc(N2CCC(O)CC2)ccc1Nc1ncc2c(n1)N(C)c1ccccc1C(=O)N2C
active: Potency [4] 3.32 µM | Potency [5] 2.64 µM | Potency [7] 11.8 µM
inactive: max response [8] 2.41%

NC(=O)C1CCCc2c1[nH]c1ccc(Cl)cc21 (configuration not stated)
inactive: max response [8] -10.7% | max response [9] 2.38% | max response [10] -12.4% | Potency [2] | Potency [3] | Potency [4] | Potency [5] | Potency [7]
active: Potency [11] 5.9 µM

CC(C)C[C@H](NC(=O)[C@@H](O)[C@H](N)Cc1ccccc1)C(=O)O
active: Potency [12] 9.53 µM | Potency [14] 7.94 µM | Potency [15] 6.31 µM | Potency [16] 7.08 µM | Potency [17] 5.01 µM | Potency [13] 1.69 µM
inactive: Potency [2] | Potency [3] | Potency [4]

COCCNCCCn1c(C(=O)CF)c(-c2ccc(C)cc2)c2c(N)ncnc21
inactive: max response [8] -0.681% | max response [9] -1.17% | Potency [2] | Potency [3] | Potency [4] | Potency [5] | Potency [7]

Oc1ccc(C2CNCCc3c2cc(O)c(O)c3Cl)cc1 (configuration not stated)
inactive: Potency [12] | Potency [18] | Potency [14] | Potency [15] | Potency [16] | Potency [17]

NC[C@H](O)c1ccc(O)c(O)c1
inactive: Potency [12] | Potency [18] | Potency [14] | Potency [15] | Potency [16] | Potency [17] | Potency [13]

Cc1ccc(N(CC2=NCCN2)c2cccc(O)c2)cc1
inactive: Potency [12] | Potency [18] | Potency [14] | Potency [15] | Potency [16] | Potency [17] | Potency [13] | max response [8] 1.48% | outcome [8] | max response [9] 5.53% and -7.75% | max response [10] -17.8% and -24.2% | outcome [1] | Potency [2] | Potency [3] | Potency [4] | Potency [5] | Potency [7]
